Results: publication PMC4336329 (PLoS ONE, 2015)
Hit rate of the full screen: of about 310,000 compounds, about 14,000 (4.5%) showed an effect of 50% or more. Effects have a minus sign here. For the sample, strong results were picked, then their nearest neighbours and some compounds at random.

Target: human ether-à-go-go-related gene (hERG) potassium channel (human, UniProt Q12809)
Test: primary screen, population patch clamp on CHO cells stably expressing hERG; higher = less effect of the substance
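Further: peak tail current of the secondary pulse compared with the same well before compound.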

Sequence of human ether-à-go-go-related gene (hERG) potassium channel (Q12809 whole entry, looked up): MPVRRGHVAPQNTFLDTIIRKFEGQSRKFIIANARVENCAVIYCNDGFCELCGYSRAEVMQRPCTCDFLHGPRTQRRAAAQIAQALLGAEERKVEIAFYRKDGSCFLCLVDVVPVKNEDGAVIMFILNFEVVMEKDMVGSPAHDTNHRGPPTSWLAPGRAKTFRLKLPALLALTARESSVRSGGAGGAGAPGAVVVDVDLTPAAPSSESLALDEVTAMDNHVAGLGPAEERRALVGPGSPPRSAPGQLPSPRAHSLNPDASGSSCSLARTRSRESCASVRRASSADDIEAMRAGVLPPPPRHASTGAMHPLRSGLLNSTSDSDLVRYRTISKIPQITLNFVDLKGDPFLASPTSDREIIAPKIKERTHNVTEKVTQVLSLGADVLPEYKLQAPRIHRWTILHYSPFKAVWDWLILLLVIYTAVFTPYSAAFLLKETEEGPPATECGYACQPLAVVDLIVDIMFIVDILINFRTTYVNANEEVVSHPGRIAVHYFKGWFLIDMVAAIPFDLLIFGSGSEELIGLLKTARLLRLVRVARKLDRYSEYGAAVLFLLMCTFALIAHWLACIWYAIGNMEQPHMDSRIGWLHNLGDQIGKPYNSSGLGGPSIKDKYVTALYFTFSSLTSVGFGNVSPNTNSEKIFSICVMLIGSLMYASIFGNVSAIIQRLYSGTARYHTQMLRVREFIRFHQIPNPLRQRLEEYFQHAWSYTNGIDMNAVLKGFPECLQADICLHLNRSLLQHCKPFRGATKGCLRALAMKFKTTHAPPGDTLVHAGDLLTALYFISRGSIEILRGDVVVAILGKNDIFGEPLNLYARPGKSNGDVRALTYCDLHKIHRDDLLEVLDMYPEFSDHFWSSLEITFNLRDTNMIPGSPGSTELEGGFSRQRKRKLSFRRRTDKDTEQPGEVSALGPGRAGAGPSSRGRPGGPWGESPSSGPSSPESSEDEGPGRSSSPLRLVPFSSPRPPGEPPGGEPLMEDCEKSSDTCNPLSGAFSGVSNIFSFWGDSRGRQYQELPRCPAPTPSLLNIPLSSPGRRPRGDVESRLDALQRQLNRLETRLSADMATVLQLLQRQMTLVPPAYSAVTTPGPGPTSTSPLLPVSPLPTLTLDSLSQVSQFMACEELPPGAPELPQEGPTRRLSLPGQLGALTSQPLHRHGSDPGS

Structure (SMILES)	hERG current change (%, negative = inhibition) at 10uM
Cc1ccc(-c2nn3c(C)nnc3c3ccccc23)cc1S(=O)(=O)NCc1ccco1	-33.3%
Cc1ccc(NC(=S)NC2CCN(Cc3ccccc3)CC2)c(C)c1	-12.9%
CC(=O)c1cccc(NC(=O)Nc2ccc(C(=O)N3CCOCC3)cc2)c1	-0.351%
NC(=O)c1cc(S(=O)(=O)Nc2cccc(Cl)c2)cs1	-61.2%
COc1ccc(OCCCC(=O)Nc2ccc(N3CCCCC3)cc2)cc1.Cl	-1.87%
O=C(NC1CCCCC1)C(c1cccs1)N(C(=O)Cc1c[nH]c2ccccc12)c1ccc(F)cc1 (centres unmarked)	14.7%
COc1ccc(-c2cc(=O)oc3c(C)c(OC(C)C(=O)N4C[C@H]5C[C@@H](C4)c4cccc(=O)n4C5)ccc23)cc1 (some centres unmarked)	-47.2%
O=C(CN1CCN(Cc2ccccc2)CC1)Nc1nc2ccccc2s1	-68.2%
Cc1sc(NC(=O)CN(Cc2ccccc2)C(=O)C(C)C)c(C(N)=O)c1C	-0.293%
Cc1cccc(NC(=O)C2CCN(C(=O)NC3CCCCC3)CC2)c1	7.39%
Cc1ccc(NC(=O)c2ccco2)cc1NC(=O)CSc1nnc(-c2cccs2)n1C	-38%
Cc1ccc(CN(C)C(=O)C2CCC(=O)N(C3CCCCCC3)C2)cc1 (centres unmarked)	7.71%
CN1CCN(C(=O)C2=C[C@H](c3ccc(C(F)(F)F)cc3)C[C@H](OCc3ccc(CO)cc3)O2)CC1	-40.4%
O=C1CCN(CCc2ccccc2)CCN1CCSc1ccccc1	-76.4%
O=C(COc1ccc(S(=O)(=O)N2CCOCC2)cc1)Nc1ccc(Cl)c(C(F)(F)F)c1	-13.1%
CC(=O)c1ccc(NCC(=O)N2CCN(S(=O)(=O)c3ccccc3)CC2)cc1	-5.61%
O=c1ccc(-c2ccc(S(=O)(=O)N3CCN(c4cccc(Cl)c4)CC3)o2)n[nH]1	10%
Cc1ccc(N/C=C(\C#N)S(=O)(=O)c2ccccc2)cc1	14.3%
CC1CCCN(C(=O)CSc2nnc(-c3ccncc3)n2C)C1 (centres unmarked)	45.9%
O=C(CSc1ccc2nnc(-c3ccccc3)n2n1)NCc1ccco1	-72.2%
CC(=O)c1ccc(OCC(O)CN2CCN(S(=O)(=O)c3cccc(Br)c3)CC2)cc1 (centres unmarked)	22.8%
O=C1NC(=O)/C(=C\c2ccc(Sc3ccc(Cl)cc3)o2)N1	2.37%

Structure (SMILES)	hERG current change (%, negative = inhibition) at 10uM
CC(NC(=O)COC(=O)c1ccc([N+](=O)[O-])s1)c1ccccc1 (centres unmarked)	-20.8%
CCOc1ccc(N2CC(C(=O)NCCc3ccc(F)cc3)CC2=O)cc1 (centres unmarked)	-65.8%
C/C(=C1\SC(N2CCOCC2)=NC1=O)c1ccccc1	-12.5%
CN(CCCN1CCOCC1)C(=O)c1cc(COc2c(F)cccc2F)on1	2.44%
Cn1ccnc1SCc1ccc([N+](=O)[O-])cc1	-2.75%
CCn1c(C)nc2c(=O)oc3ccccc3c21	-9.57%
O=C(Nc1cc2ccccc2oc1=O)c1ccccc1	22.7%
O=c1cc(N2CCN(c3ccccc3F)CC2)[nH]c(=O)n1-c1ccc(Br)cc1	-16.7%
Cc1ccc(OCC(=O)N(Cc2cccs2)C2CCS(=O)(=O)C2)cc1C (centres unmarked)	4.21%
Cc1cc(C)cc(NC(=O)NC2CCCCCCC2)c1	-5.07%
CCn1nnnc1SCC(=O)N1c2ccccc2CCc2ccccc21	2.92%
Cc1ccc(S(=O)(=O)Nc2ccc(Cl)cn2)cc1C	15%
CC/C(=N\NC(=S)Nc1ccc(OC)cc1)c1ccc(OC(F)F)cc1	-4.32%
COC(=O)c1cc(C)nc2c1C(=O)C(=O)C=C2N1CCOCC1	-2.1%
C/C(=N/NC(=O)CN1CCN(Cc2ccccc2Cl)CC1)c1ccco1	-25.4%
O=C(NCCCN1CCC(Cc2ccccc2)CC1)c1ccc2nc(N3CCOCC3)sc2c1	-66.2%
Cc1[nH]c2ccccc2c1CCCO	10.7%
O=C(COC(=O)c1cc(-c2ccccc2)nc2ccccc12)NCC1CCCO1 (centres unmarked)	-22.4%
Cc1ccc(NC(=O)c2nnn(-c3ccc4c(c3)OCCO4)c2N)cc1	9.9%
COc1ccc(O)c(C=Nc2cc(NC(C)=O)c(Cl)cc2Cl)c1	2.95%
O=C(NCC(c1ccco1)N1CCc2ccccc2C1)c1ccc([N+](=O)[O-])cc1 (centres unmarked)	-58.1%
O=c1c2ccccc2nnn1CSc1nnc(-c2cccs2)n1Cc1ccccc1	-62.6%
